Laboratory results as given in PubChem BioAssay (NCATS).
Values joined by “and” are separate entries in the source; they are usually repeats but may differ in a detail not shown here. Equal values may be shown once. Inconclusive results are not listed. Active and inactive are the calls of the source. Unless noted, calls follow the shape of the dose curve; as a rule, active = well fitted curve in either direction with a large enough effect (not every such curve was filed as active); inconclusive = small, poorly fitted or top-dose-only effect, or another doubt; inactive = flat fitted curve, though single readings scatter.

Key:
[1] = AP1 Signaling Pathway (AID 357)
Method in brief: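 ME-180 cells with beta-lactamase reporter under AP-1 response element, stimulated with EC50 EGF; compounds tested in titration series, 5 h at 37 °C. CCF4 substrate added 2.5 h at room temperature; 460/530 nm emission ratio gave %activity and AC50.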

[2] = Stat Signaling Pathway (AID 446);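 also: ME-180 cervical cancer cells given 40 pM IL-6 alongside compound; SIE-controlled beta-lactamase reporter measured as 460/530 nm FRET emission ratio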
Method in brief: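 Overnight-plated ME-180 cells bearing a STAT Inducible Element beta-lactamase reporter; 5 h co-exposure to compound and 40 pM IL-6; values normalized to 300 pM IL-6 and 125 nM JAK inhibitor controls.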

[3] = target: Cytochrome P450 1A2 (Homo sapiens) (UniProt P05177); experiment: p450-cyp1a2 (AID 410; calls by dose curve; also: potency is read from the fitted curve at half-maximal effect)
Method in brief: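 20nM CYP1A2, 100uM Luciferin-ME (=Km), 100mM KPO4; cpd 10 min RT; +NADPH regen, 60 min RT; stop/detect 20 min; luminescence. Normalized to furafylline 57 uM = full inhibition.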

[4] = target: Glucocorticoid receptor (Homo sapiens) (UniProt P04150); experiment: GR-EFC Redistribution (AID 451; calls by dose curve; also: potency is read from the fitted curve at half-maximal effect); details: CHO-K1 GR-EFC translocation, beta-gal luminescence, 2 h
Method in brief: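 Translocation of GR-ED fusion to nuclear EA restores b-gal, read by luminescence after 1 h room-temperature detection. Engineered CHO-K1 biosensor cells, 1,000/well, exposed 2 h at 37 C to titrations up to 46 uM final.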

[5] = target: Mitogen-activated protein kinase 10 (Mus musculus) (UniProt Q61831); experiment: JNK3 AlphaScreen Assay (AID 530);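 also: kinase came from lysate of stimulated human HepG2 cells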; also: potency is read from the fitted curve at half-maximal effect
Method in brief: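 Kinase buffer: 20 mM Tris-HCl pH 7.6, 10 mM MgCl2, 1 mM DTT, 0.1 mM Na3VO4, 0.01% Tween-20; ATP 10 uM. Substrate biotin-GST-cJun(1-79), enzyme from activated HepG2 lysates. Detection by Ser73 phospho-antibody AlphaScreen.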

[6] = NFAT Signaling Pathway (AID 444);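 also: carbachol stimulus at about its EC50 of 1 µM final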
Method in brief: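 Read-out: CCF4 FRET ratio (460 nm/530 nm) after 1 h RT dye loading, used for %activity and AC50 from titration series. Cells: Jurkat NFAT-β-lactamase/M1 line, treated with compound plus 1 uM carbachol for 5 h, 37 °C.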

[7] = target: 3',5'-cyclic-AMP phosphodiesterase 4B (Homo sapiens) (UniProt Q07343); experiment: qHTS Assay for Inhibitors of PDE-IV (AID 607; active = well fitted activation curve with a large enough effect in the main read-out, with a control signal flat, not every such curve was filed as active)
Method in brief: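 Live HEK293 cells with a modified cyclic nucleotide-gated (CNG) channel report intracellular cAMP via membrane-potential dye fluorescence (ex 535/em 590 nm). Endogenous PDE-IV was targeted. Compounds were tested at up to 22.9 uM final; RO 20-1724 100 uM served as control.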

[8] = Cell Viability - BJ (AID 421; calls by dose curve;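 also: potency is read from the fitted curve at half-maximal effect; cells exposed to compound for 40 hours at 37 °C before readout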); details: BJ fibroblast viability, qHTS
Method in brief: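 Quantitative HTS: ATP depletion in BJ cells after 40 hr compound exposure in complete culture medium, detected with CellTiter-Glo; AC50 from standard Hill fits.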

[9] = Cell Viability - Jurkat (AID 426;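 active = dose-dependent loss of cell ATP signal giving a full or clear fitted curve, ranked by lower potency value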;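 also: potency is read from the fitted curve at half-maximal effect; cells exposed to compound for 40 hours at 37 °C before ATP read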); details: qHTS
Method in brief: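 Luminescent ATP read-out (CellTiter-Glo, 20 min at room temperature) after 40 hr compound exposure at 37 °C of Jurkat E6-1 cells, 5000/well. Decreased ATP taken as cytotoxicity; AC50 from standard Hill equation.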

[10] = Cell Viability - Hek293 (AID 427;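 active = compounds whose dose-response curve shows a full or clear partial loss of cell viability, called from curve shape rather than a numeric limit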;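 also: potency is read from the fitted curve at half-maximal effect; cells exposed to compound for 40 hours at 37 °C before reading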); details: qHTS
Method in brief: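 AC50 values derive from Hill-modelled concentration-response of ATP-based luminescence, normalized between DMSO-only and 100 uM tamoxifen controls. Cells were exposed in complete culture medium for 40 hr at 37 °C before detection.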

[11] = Cell Viability - HepG2 (AID 433; calls by dose curve;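 also: potency is read from the fitted curve at half-maximal effect; potency for ATP loss meaning cytotoxicity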); details: qHTS
Method in brief: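 Read-out is luciferase-based quantitation of cellular ATP as a measure of viable HepG2 cells after 40 h treatment at 37 °C. Signal decrease is scaled between DMSO-only and 100 uM tamoxifen controls, with AC50 fitted by the Hill equation.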

[12] = Cell Viability - MRC5 (AID 434; calls by dose curve;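 also: potency is read from the fitted curve at half-maximal effect; cells exposed to compound for 40 hours at 37 °C; potency reflects cytotoxicity seen as loss of intracellular ATP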); details: MRC5 lung fibroblast viability, qHTS
Method in brief: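 AC50 values come from Hill-equation fits of intracellular ATP loss, measured by CellTiter-Glo luminescence. Normal lung fibroblasts (MRC5) had 40 hr compound treatment at 37 C, normalized between DMSO and 100 uM tamoxifen.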

[13] = Cell Viability - SK-N-SH (AID 435; calls by dose curve; also: potency is read from the fitted curve at half-maximal effect); details: SK-N-SH neuroblastoma cell viability qHTS
Method in brief: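 Luminescent ATP signal served as the viability read-out after 40 hours of compound treatment of human neuroblastoma SK-N-SH cells. Concentration-response data, scaled between DMSO and 100 uM tamoxifen, gave AC50 values by standard Hill modeling.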

[14] = Cell Viability - N2a (AID 540; active = well fitted curve in the direction sought with a large enough effect; an effect the other way counts as inactive or inconclusive; also: nearly all actives have a fitted effect of over 45% in size)
Method in brief: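 N2a mouse neuroblastoma, 1500 cells/well, 5 hr settle; compound 40 hr, 37 °C; CellTiter-Glo 20 min RT; luminescence; Hill-fit AC50.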

[15] = Cell Viability - HUV-EC-C (AID 542; active = well fitted curve in the direction sought with a large enough effect; an effect the other way counts as inactive or inconclusive; also: nearly all actives have a fitted effect of over 35% in size)
Method in brief: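 Luminescent ATP read-out (CellTiter-Glo, 20 min room temperature) after 40 hr compound treatment of HUV-EC-C cells at 37 °C. Concentration-response data fitted with the standard Hill equation to give AC50; tamoxifen and doxorubicin served as positive controls.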

[16] = Cell Viability - H-4-II-E (AID 543; active = well fitted curve in the direction sought with a large enough effect; an effect the other way counts as inactive or inconclusive; also: nearly all actives have a fitted effect of over 35% in size)
Method in brief: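 qHTS, rat hepatoma H-4-II-E, 1500 cells/well; 40 hr compound exposure, 37 °C; CellTiter-Glo ATP luminescence after 20 min RT; AC50 by standard Hill fit.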

[17] = Cell Viability - SH-SY5Y (AID 544; active = well fitted curve in the direction sought with a large enough effect; an effect the other way counts as inactive or inconclusive; also: nearly all actives have a fitted effect of over 55% in size)
Method in brief: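 SH-SY5Y, 1500 cells/well, 5 hr pre-incubation 37 °C; cpd 40 hr 37 °C; CellTiter-Glo 20 min RT; luminescence (ATP) read. qHTS concentration-response, Hill fit → AC50. Tamoxifen, doxorubicin as positive controls.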

[18] = Cell Viability - Renal Proximal Tubule (AID 545; active = well fitted curve in the direction sought with a large enough effect; an effect the other way counts as inactive or inconclusive; also: nearly all actives have a fitted effect of over 40% in size)
Method in brief: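 Luminescent ATP signal (CellTiter-Glo) served as the viability read-out after 40 hr compound exposure of freshly isolated rat proximal tubule cells at 37 °C. Concentration-dependent ATP loss was fitted with the Hill equation to give AC50.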

[19] = Cell Viability - Mesenchymal (AID 546; active = well fitted curve in the direction sought with a large enough effect; an effect the other way counts as inactive or inconclusive;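 also: cells exposed to compound for 40 hours before reading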)
Method in brief: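 CellTiter-Glo luminescence (intracellular ATP, 20 min room temperature) after 40 hr compound exposure at 37 °C of 1000 glomerulus-derived human kidney mesenchymal cells/well; AC50 values obtained by fitting qHTS concentration-response data to the Hill equation.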

Measured: Potency

Sequence of Glucocorticoid receptor (Homo sapiens) (P04150 whole entry, looked up, the tested form may be a part): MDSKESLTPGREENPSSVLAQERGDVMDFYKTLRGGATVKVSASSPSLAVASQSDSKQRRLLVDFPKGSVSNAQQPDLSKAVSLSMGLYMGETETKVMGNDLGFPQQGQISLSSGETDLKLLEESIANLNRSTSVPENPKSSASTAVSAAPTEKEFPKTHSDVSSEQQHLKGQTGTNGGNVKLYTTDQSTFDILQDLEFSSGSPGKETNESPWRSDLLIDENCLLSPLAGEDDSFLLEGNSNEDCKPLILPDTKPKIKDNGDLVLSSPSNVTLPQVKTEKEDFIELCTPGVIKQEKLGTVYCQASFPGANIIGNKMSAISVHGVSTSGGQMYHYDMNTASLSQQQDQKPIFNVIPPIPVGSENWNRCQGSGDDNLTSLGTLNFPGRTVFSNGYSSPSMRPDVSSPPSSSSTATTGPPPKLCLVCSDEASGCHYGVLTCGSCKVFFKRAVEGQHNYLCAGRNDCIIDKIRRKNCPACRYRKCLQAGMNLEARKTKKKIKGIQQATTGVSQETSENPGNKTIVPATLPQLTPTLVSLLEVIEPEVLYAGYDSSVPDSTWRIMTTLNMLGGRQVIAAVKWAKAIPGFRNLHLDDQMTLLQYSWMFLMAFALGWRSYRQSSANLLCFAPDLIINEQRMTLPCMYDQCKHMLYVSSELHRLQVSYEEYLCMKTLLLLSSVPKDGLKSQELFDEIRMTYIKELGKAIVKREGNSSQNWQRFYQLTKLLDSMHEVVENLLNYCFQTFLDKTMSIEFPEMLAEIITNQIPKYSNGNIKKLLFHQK
Sequence of 3',5'-cyclic-AMP phosphodiesterase 4B (Homo sapiens) (Q07343 whole entry, looked up): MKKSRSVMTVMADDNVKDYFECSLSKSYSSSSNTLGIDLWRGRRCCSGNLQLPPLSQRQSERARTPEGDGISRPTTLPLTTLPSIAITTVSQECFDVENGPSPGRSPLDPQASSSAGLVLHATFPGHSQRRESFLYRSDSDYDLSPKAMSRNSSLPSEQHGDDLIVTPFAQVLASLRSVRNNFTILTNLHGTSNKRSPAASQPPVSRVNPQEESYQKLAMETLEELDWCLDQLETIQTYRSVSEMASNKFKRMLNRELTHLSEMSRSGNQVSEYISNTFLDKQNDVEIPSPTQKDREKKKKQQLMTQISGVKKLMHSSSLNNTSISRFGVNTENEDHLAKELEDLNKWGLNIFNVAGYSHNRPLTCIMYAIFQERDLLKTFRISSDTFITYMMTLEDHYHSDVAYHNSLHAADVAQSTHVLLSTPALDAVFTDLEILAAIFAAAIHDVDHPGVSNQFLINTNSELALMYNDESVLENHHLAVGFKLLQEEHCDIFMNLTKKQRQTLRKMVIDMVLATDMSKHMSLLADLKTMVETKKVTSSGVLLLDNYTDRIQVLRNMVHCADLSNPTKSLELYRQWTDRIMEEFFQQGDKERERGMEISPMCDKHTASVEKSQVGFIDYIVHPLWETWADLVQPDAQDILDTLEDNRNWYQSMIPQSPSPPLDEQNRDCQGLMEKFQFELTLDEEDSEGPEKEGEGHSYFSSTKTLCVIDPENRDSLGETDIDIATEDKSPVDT
Sequence of Cytochrome P450 1A2 (Homo sapiens) (P05177 whole entry, looked up): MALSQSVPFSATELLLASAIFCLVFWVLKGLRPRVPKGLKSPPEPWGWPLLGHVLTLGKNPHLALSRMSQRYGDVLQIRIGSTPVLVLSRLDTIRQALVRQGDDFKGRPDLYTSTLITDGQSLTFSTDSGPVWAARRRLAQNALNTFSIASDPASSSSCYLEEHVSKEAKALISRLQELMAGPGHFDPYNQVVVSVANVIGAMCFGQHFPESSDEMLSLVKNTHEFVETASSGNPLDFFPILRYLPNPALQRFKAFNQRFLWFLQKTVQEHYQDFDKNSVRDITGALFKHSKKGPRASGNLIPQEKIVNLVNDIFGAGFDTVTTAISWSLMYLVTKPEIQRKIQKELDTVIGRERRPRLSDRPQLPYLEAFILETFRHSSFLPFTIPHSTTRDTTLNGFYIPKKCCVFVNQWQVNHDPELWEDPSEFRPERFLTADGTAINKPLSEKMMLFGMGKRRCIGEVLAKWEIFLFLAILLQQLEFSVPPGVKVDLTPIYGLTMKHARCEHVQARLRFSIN

CC(NCCc1ccc(O)cc1)C(O)c1ccc(O)cc1 (stereo not drawn)
inactive: [1] | [2]

Clc1ccc(COC(Cn2ccnc2)c2ccc(Cl)cc2Cl)c(Cl)c1 (stereo not drawn)
inactive: [4] > 20.6 µM | [5]
active: [3] 1.26 µM

CN[C@H]1[C@@H](O[C@@H]2[C@H](O[C@@H]3[C@@H](O)[C@@H](O)[C@@H](N=C(N)N)[C@@H](O)[C@@H]3N=C(N)N)O[C@H](C)[C@@]2(O)C=O)O[C@@H](CO)[C@@H](O)[C@H]1O
inactive: [1] | [3] | [6] | [2] | [4] > 20.6 µM | [5] | [7]

O=c1cc(-c2ccc(O)c(O)c2)oc2cc(O)cc(O)c12
active: [5] 6.31 µM
inactive: [4] > 20.6 µM and > 46 µM | [7]

C[C@@H]1C[C@H]2[C@@H]3CCC4=CC(=O)C=C[C@]4(C)[C@@]3(F)[C@@H](O)C[C@]2(C)[C@@]1(O)C(=O)CO
inactive: [8] > 92 µM | [9] > 92 µM | [10] > 92 µM | [11] > 92 µM | [12] > 92 µM | [13] > 92 µM | [14] | [15] | [16] | [17] | [18] | [19]

Cc1ccc(NC(=O)c2cccc(N(C)C)c2)cc1NC(=O)c1ccc(O)cc1
active: [3] 1.26 µM
inactive: [4] > 46 µM | [5] | [7]

Cc1cc2nc3c(=O)[nH]c(=O)nc-3n(CC(O)C(O)C(O)CO)c2cc1C (stereo not drawn)
inactive: [1] | [6] | [2] | [4] > 20.6 µM and > 46 µM | [5] | [7]

CN(C)CCN(Cc1ccc(Cl)cc1)c1ccccn1
inactive: [2] | [4] > 20.6 µM | [5]
active: [3] 12.6 µM

CC1C(=O)OC2C(O)C34C5CC(C(C)(C)C)C36C(OC(=O)C6O)OC4(C(=O)O5)C12O (stereo not drawn)
inactive: [4] > 46 µM | [5] | [7]

C=C1c2cccc(O)c2C(O)=C2C(=O)[C@@]3(O)C(O)=C(C(N)=O)C(=O)[C@@H](N(C)C)[C@@H]3[C@@H](O)[C@H]12
inactive: [1] | [3] | [6] | [2] | [4] > 20.6 µM | [5] | [7]

CN1CCN2c3ncccc3Cc3ccccc3C2C1 (stereo not drawn)
inactive: [4] > 46 µM | [5]
